According to the supplement of paper PMC6522484:
± gives the standard deviation of the averaged measurements.

Each compound was assayed on HCT116 (assay: cell viability (CellTiter-Glo) relative to plate median (fraction of plate median); higher = more viable cells). Conditions: 5 µM; treatment time 24 h; reporter: TCF4/Wnt.
In short: (§1)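 Colorectal cancer cell lines stably transduced with lentiviral TCF/Wnt firefly luciferase reporters (7TFP or TCF4/Wnt) were seeded in 384-well plates. 24 h later they received library compounds at a final 5 µM for 24 h. Parallel plates were read for firefly luciferase or CellTiterGlo luminescence on a Tecan F500 reader. Each well's signal was normalised to the plate median (webcellHTS2, additive, no log transformation), and the mean of two independent replicates is reported.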

`CN(C)CCc1c[nH]c2ccc(Cn3cncn3)cc12` and `CN1CCC[C@@H]1Cc1c[nH]c2ccc(CCS(=O)(=O)c3ccccc3)cc12` are within error of each other in cell viability: 1.09 ± 0.064 for the first, 1.05 ± 0.12 for the second.

`O=c1c(O)c(-c2ccc(O)c(O)c2)oc2c(O[C@@H]3O[C@H](CO)[C@@H](O)[C@H](O)[C@H]3O)c(O)cc(O)c12` and `OC[C@H]1O[C@@H](Oc2ccc(O)cc2)[C@H](O)[C@@H](O)[C@@H]1O` are within error of each other in cell viability: 0.905 ± 0.22 for the first, 0.989 ± 0.072 for the second.

`CCCNC(C)C(=O)Nc1ccccc1C` (stereo not drawn) and `Cc1nc2ccccc2c(=O)[nH]1` [2-Methyl-3H-quinazoline-4-on] are within error of each other in cell viability: 0.972 ± 0.096 for the first, 1.06 ± 0.064 for the second.

`CC(=O)O[C@@H]1C[C@H]2C(C)(C)[C@@H](O)CC[C@]2(C)[C@H]2CC[C@@]3(C)[C@H](c4ccoc4)OC(=O)[C@H]4O[C@]43[C@@]21C` [beta-DIHYDROGEDUNOL] and `C[C@H]1[C@H](C)CC[C@]2(CO)CC[C@]3(C)C(=CC[C@@H]4[C@@]5(C)CC[C@H](O)C(C)(C)[C@@H]5CC[C@]43C)[C@H]12` are within error of each other in cell viability: 1.08 ± 0.078 for the first, 1.02 ± 0.12 for the second.

`COc1ccc2c(c1)c(CC(=O)O)c(C)n2C(=O)c1ccc(Cl)cc1` and `COc1ccc(-c2coc3c(OC)c(OC)cc(O)c3c2=O)cc1` are within error of each other in cell viability: 0.785 ± 0.33 for the first, 1.07 ± 0.014 for the second.

`C=C1C[C@]23C[C@@]1(O)CC[C@H]2[C@@]12C=C[C@H](O)[C@@](C)(C(=O)O1)[C@H]2[C@@H]3C(=O)O` and `C=C1C(=O)[C@]23[C@H](CC[C@@H]1[C@@H]2O)[C@]12CO[C@@]3(O)[C@H](O)[C@H]1C(C)(C)CC[C@@H]2O` are within error of each other in cell viability: 1.08 ± 0.05 for the first, 1.12 ± 0.19 for the second.

`CC(=O)Oc1cccc(O)c1` and `CC(C)Oc1ccc2c(=O)c(-c3ccccc3)coc2c1` are within error of each other in cell viability: 1.06 ± 0.042 for the first, 1.05 ± 0.083 for the second.

`CCN(CC)C(C)CN1c2ccccc2Sc2ccccc21` (stereo not drawn) and `Cc1cc2c(s1)Nc1ccccc1N=C2N1CCN(C)CC1` are within error of each other in cell viability: 1.02 ± 0.12 for the first, 1.14 ± 0.12 for the second.

`CCCCCC1C(=O)CCC1CC(=O)O` (stereo not drawn) and `CCC(=O)NCC[C@@H]1CCc2ccc3c(c21)CCO3` are within error of each other in cell viability: 1.2 ± 0.18 for the first, 1.15 ± 0.092 for the second.

Going from `O=C(O)c1nc2cc(Cl)c(Cl)cc2nc1O` to `O=C(Nc1ccc([N+](=O)[O-])cc1Cl)c1cc(Cl)ccc1O`, the cell viability falls from 0.957 ± 0.046 to 0.614 ± 0.13.

`C[C@@H]1O[C@H]2O[C@@H]3[C@@H](C)OC(c4ccc5c(c4O)C(=O)c4ccc(C[C@@](C)(O)CC(=O)O)c(O)c4C5=O)C[C@H]3O[C@H]2CC1=O` (stereo partly drawn) [Fridamycin D] and `Oc1ccc2c(c1)OC[C@]1(O)Cc3cc(O)c(O)cc3[C@H]21` are within error of each other in cell viability: 0.942 ± 0.12 for the first, 0.929 ± 0.085 for the second.

`CN1C(C)(C)CCCC1(C)C` and `CC1(C)C[C@@H]2/C(CO)=C\C=C/[C@@](C)(O)CC[C@]21O` are within error of each other in cell viability: 0.939 ± 0.13 for the first, 0.946 ± 0.063 for the second.

First: N[C@@H](Cc1cc(I)c(Oc2cc(I)c(O)c(I)c2)c(I)c1)C(=O)O
Second: Cc1cc(O)c(C)c(O)c1C(=O)O
The cell viability of the first is higher: 1.11 ± 0.042 for the first, 0.927 ± 0.0085 for the second.

`COc1cc2c(cc1OC)-c1cc3ccc(OC)c(OC)c3c[n+]1CC2` and `COc1cc(NS(=O)(=O)c2ccc(N)cc2)nc(OC)n1` are within error of each other in cell viability: 0.896 ± 0.16 for the first, 0.924 ± 0.031 for the second.

`C=CC1=C(C(=O)O)N2C(=O)[C@@H](NC(=O)/C(=N\O)c3csc(N)n3)[C@H]2SC1` and `N/C(=N\C(=O)c1nc(Cl)c(N)nc1N)NCc1ccccc1` are within error of each other in cell viability: 1.04 ± 0.1 for the first, 0.969 ± 0.17 for the second.

`CC(N)C12CC3CC(CC(C3)C1)C2` (stereo not drawn) and `C[C@@H]1CC[C@]2(C(=O)O[C@@H]3O[C@H](CO)[C@@H](O)[C@H](O)[C@H]3O)CC[C@]3(C)C(=CC[C@@H]4[C@@]5(C)C[C@@H](O)[C@H](O)[C@@](C)(CO)[C@@H]5CC[C@]43C)[C@@H]2[C@]1(C)O` [Nigaichigoside F1] are within error of each other in cell viability: 0.986 ± 0.02 for the first, 1.02 ± 0.072 for the second.

`CCCCCC/C=C\CCCCCCCc1cccc(O)c1C(=O)O` and `NC(CO)C(=O)NNCc1ccc(O)c(O)c1O` (stereo not drawn) are within error of each other in cell viability: 1.08 ± 0.028 for the first, 1.07 ± 0.13 for the second.

Going from `C[N+](C)(C)CC(=O)O` to `CNC[C@H](O)c1ccc(O)c(O)c1`, the cell viability rises from 0.98 ± 0.042 to 1.05 ± 0.021.

Compared with `Oc1ccc2c(c1)O[C@H](c1ccc(O)c(O)c1)[C@@H](O)C2`, `CC(=O)N1CCN(c2ccc(OCC3COC(Cn4ccnc4)(c4ccc(Cl)cc4Cl)O3)cc2)CC1` (stereo not drawn) is lower in cell viability: 1.04 ± 0.028 for the first, 0.9685 ± 0.005 for the second.

With `CC(C)(Sc1cc(C(C)(C)C)c(O)c(C(C)(C)C)c1)Sc1cc(C(C)(C)C)c(O)c(C(C)(C)C)c1` the cell viability was 0.987 ± 0.061.

These compounds were tested on SW480 in the same assay as above. Conditions: 5 µM; treatment time 24 h; reporter: 7TFP.
In short: as §1

First: CN(C)CCc1c[nH]c2ccc(Cn3cncn3)cc12
Second: CN1CCC[C@@H]1Cc1c[nH]c2ccc(CCS(=O)(=O)c3ccccc3)cc12
The cell viability of the first is higher: 1.03 ± 0.042 for the first, 0.956 ± 0.023 for the second.

`O=c1c(O)c(-c2ccc(O)c(O)c2)oc2c(O[C@@H]3O[C@H](CO)[C@@H](O)[C@H](O)[C@H]3O)c(O)cc(O)c12` and `OC[C@H]1O[C@@H](Oc2ccc(O)cc2)[C@H](O)[C@@H](O)[C@@H]1O` are within error of each other in cell viability: 0.976 ± 0.033 for the first, 0.936 ± 0.018 for the second.

`CCCNC(C)C(=O)Nc1ccccc1C` (stereo not drawn) and `Cc1nc2ccccc2c(=O)[nH]1` [2-Methyl-3H-quinazoline-4-on] are within error of each other in cell viability: 1.03 ± 0.028 for the first, 0.979 ± 0.044 for the second.

`CC(=O)O[C@@H]1C[C@H]2C(C)(C)[C@@H](O)CC[C@]2(C)[C@H]2CC[C@@]3(C)[C@H](c4ccoc4)OC(=O)[C@H]4O[C@]43[C@@]21C` [beta-DIHYDROGEDUNOL] and `C[C@H]1[C@H](C)CC[C@]2(CO)CC[C@]3(C)C(=CC[C@@H]4[C@@]5(C)CC[C@H](O)C(C)(C)[C@@H]5CC[C@]43C)[C@H]12` are within error of each other in cell viability: 0.984 ± 0.021 for the first, 1 ± 0.05 for the second.

`COc1ccc2c(c1)c(CC(=O)O)c(C)n2C(=O)c1ccc(Cl)cc1` and `COc1ccc(-c2coc3c(OC)c(OC)cc(O)c3c2=O)cc1` are within error of each other in cell viability: 1.03 ± 0.028 for the first, 0.995 ± 0.021 for the second.

`C=C1C[C@]23C[C@@]1(O)CC[C@H]2[C@@]12C=C[C@H](O)[C@@](C)(C(=O)O1)[C@H]2[C@@H]3C(=O)O` and `C=C1C(=O)[C@]23[C@H](CC[C@@H]1[C@@H]2O)[C@]12CO[C@@]3(O)[C@H](O)[C@H]1C(C)(C)CC[C@@H]2O` are within error of each other in cell viability: 1.02 ± 0.052 for the first, 1.045 ± 0.0071 for the second.

Compared with `CC(=O)Oc1cccc(O)c1`, `CC(C)Oc1ccc2c(=O)c(-c3ccccc3)coc2c1` is lower in cell viability: 1.07 ± 0.021 for the first, 1.01 ± 0.021 for the second.

`CCN(CC)C(C)CN1c2ccccc2Sc2ccccc21` (stereo not drawn) and `Cc1cc2c(s1)Nc1ccccc1N=C2N1CCN(C)CC1` are within error of each other in cell viability: 0.998 ± 0.045 for the first, 1.03 ± 0.063 for the second.

First: CCCCCC1C(=O)CCC1CC(=O)O (stereo not drawn)
Second: CCC(=O)NCC[C@@H]1CCc2ccc3c(c21)CCO3
The cell viability of the first is higher: 1.105 ± 0.0071 for the first, 1.06 ± 0.028 for the second.

`O=C(O)c1nc2cc(Cl)c(Cl)cc2nc1O` and `O=C(Nc1ccc([N+](=O)[O-])cc1Cl)c1cc(Cl)ccc1O` are within error of each other in cell viability: 1.03 ± 0.028 for the first, 0.779 ± 0.3 for the second.

First: C[C@@H]1O[C@H]2O[C@@H]3[C@@H](C)OC(c4ccc5c(c4O)C(=O)c4ccc(C[C@@](C)(O)CC(=O)O)c(O)c4C5=O)C[C@H]3O[C@H]2CC1=O (stereo partly drawn) [Fridamycin D]
Second: Oc1ccc2c(c1)OC[C@]1(O)Cc3cc(O)c(O)cc3[C@H]21
The cell viability of the first is higher: 1.02 ± 0.021 for the first, 0.936 ± 0.0014 for the second.

`CN1C(C)(C)CCCC1(C)C` and `CC1(C)C[C@@H]2/C(CO)=C\C=C/[C@@](C)(O)CC[C@]21O` are within error of each other in cell viability: 1.02 ± 0.059 for the first, 1 ± 0.022 for the second.

`N[C@@H](Cc1cc(I)c(Oc2cc(I)c(O)c(I)c2)c(I)c1)C(=O)O` and `Cc1cc(O)c(C)c(O)c1C(=O)O` are within error of each other in cell viability: 0.978 ± 0.018 for the first, 0.996 ± 0.021 for the second.

`COc1cc2c(cc1OC)-c1cc3ccc(OC)c(OC)c3c[n+]1CC2` and `COc1cc(NS(=O)(=O)c2ccc(N)cc2)nc(OC)n1` are within error of each other in cell viability: 0.949 ± 0.054 for the first, 0.956 ± 0.063 for the second.

`C=CC1=C(C(=O)O)N2C(=O)[C@@H](NC(=O)/C(=N\O)c3csc(N)n3)[C@H]2SC1` and `N/C(=N\C(=O)c1nc(Cl)c(N)nc1N)NCc1ccccc1` are within error of each other in cell viability: 0.963 ± 0.025 for the first, 0.998 ± 0.031 for the second.

Compared with `CC(N)C12CC3CC(CC(C3)C1)C2` (stereo not drawn), `C[C@@H]1CC[C@]2(C(=O)O[C@@H]3O[C@H](CO)[C@@H](O)[C@H](O)[C@H]3O)CC[C@]3(C)C(=CC[C@@H]4[C@@]5(C)C[C@@H](O)[C@H](O)[C@@](C)(CO)[C@@H]5CC[C@]43C)[C@@H]2[C@]1(C)O` [Nigaichigoside F1] is higher in cell viability: 0.977 ± 0.025 for the first, 1.05 ± 0.042 for the second.

`CCCCCC/C=C\CCCCCCCc1cccc(O)c1C(=O)O` and `NC(CO)C(=O)NNCc1ccc(O)c(O)c1O` (stereo not drawn) are within error of each other in cell viability: 1.05 ± 0.042 for the first, 1.02 ± 0.021 for the second.

`C[N+](C)(C)CC(=O)O` and `CNC[C@H](O)c1ccc(O)c(O)c1` are within error of each other in cell viability: 0.926 ± 0.036 for the first, 0.916 ± 0.064 for the second.

Compared with `Oc1ccc2c(c1)O[C@H](c1ccc(O)c(O)c1)[C@@H](O)C2`, `CC(=O)N1CCN(c2ccc(OCC3COC(Cn4ccnc4)(c4ccc(Cl)cc4Cl)O3)cc2)CC1` (stereo not drawn) is lower in cell viability: 1.05 ± 0.096 for the first, 0.901 ± 0.012 for the second.

With `CC(C)(Sc1cc(C(C)(C)C)c(O)c(C(C)(C)C)c1)Sc1cc(C(C)(C)C)c(O)c(C(C)(C)C)c1` the cell viability was 0.955 ± 0.028.
